Active and inactive are the calls of the source. The rule behind the calls is not given here.
Target: Muscarinic acetylcholine receptor M2 (Homo sapiens) (UniProt P08172)
Experiment: hM2 allosteric modulation, ACh fold-shift, selectivity assay for M4 PAM project, cell-based, Gqi5 chimera, calcium (AID 1930)
Conditions: hM2/Gqi5 cells; series mostly up to 10 µM; ACh response, % of max: at the top concentration

Muscarinic acetylcholine receptor M2 (Homo sapiens), sequence (P08172 whole entry, looked up): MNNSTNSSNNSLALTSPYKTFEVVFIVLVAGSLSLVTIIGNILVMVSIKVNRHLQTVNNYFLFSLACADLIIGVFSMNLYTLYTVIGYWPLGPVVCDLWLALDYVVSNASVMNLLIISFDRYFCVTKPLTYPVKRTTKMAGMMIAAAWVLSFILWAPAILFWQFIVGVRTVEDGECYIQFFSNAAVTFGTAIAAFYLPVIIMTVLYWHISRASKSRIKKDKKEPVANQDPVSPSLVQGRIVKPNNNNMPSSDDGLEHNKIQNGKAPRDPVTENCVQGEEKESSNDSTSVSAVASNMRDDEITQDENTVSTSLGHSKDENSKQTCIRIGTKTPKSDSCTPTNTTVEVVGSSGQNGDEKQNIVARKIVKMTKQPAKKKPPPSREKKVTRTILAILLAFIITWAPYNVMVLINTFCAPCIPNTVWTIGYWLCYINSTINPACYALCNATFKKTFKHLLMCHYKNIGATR

ACh response, % of max, inactive:
Cc1cc(OCCN2CCOCC2)nc2sc(C(=O)NC(C)(C)C)c(N)c12 96.2
COc1ccc(CNC(=O)c2sc3nc(OCc4ccncc4)cc(C)c3c2N)cc1 102
Cc1cc(OCc2ccncc2)nc2sc(C(=O)NCc3cc(F)ccc3F)c(N)c12 95.8
Cc1cc(OCc2ccncc2)nc2sc(C(=O)NCc3cccc(F)c3F)c(N)c12 97.2
